Records with an inconclusive call do not appear. Where a call stands in place of a potency, no number is given. The source made the active and inactive calls. The call rests on the fitted dose curve; in most records, active means well fitted curve in the direction sought with a large enough effect; inconclusive means small, poorly fitted or top-dose-only effect, or another doubt; inactive means no such curve, though single readings can be large; an effect the other way counts as inactive or inconclusive.
Assays:
[1] = target: ATP-dependent 6-phosphofructokinase (Trypanosoma brucei brucei) (UniProt O15648); test: qHTS Assay to Find Inhibitors of T. brucei phosphofructokinase: hit validation (AID 492961);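 further: luminescence reports ADP formed as PFK phosphorylates fructose-6-phosphate with ATP; series mostly up to about 51 µM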
Method in brief: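 PFK 1.25 nM, F6P 0.5 mM, ATP 0.1 mM, MgCl2 5 mM, 0.1 M TEA pH 8.0, Tween20 0.01%, BSA 0.1%; 45 min RT. ADP-Glo two-step detection, luminescence. qHTS titration; curve fitting with curve-class categorization.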

[2] = target: Ubiquitin carboxyl-terminal hydrolase 1 (Homo sapiens) (UniProt O94782); test: Inhibitors of USP1/UAF1: Pilot qHTS (AID 504865); further: nearly all actives have a fitted effect of over 35% in size; further: potency means the concentration at half of the fitted maximal effect
Method in brief: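 USP1/UAF1 complex at 1 nM preincubated 15 min at room temperature with compound, then Ub-Rho substrate added at 150 nM final. Fluorescence (480/540 nm) read kinetically in 50 mM HEPES pH 7.8, 0.5 mM EDTA, 1 mM TCEP, 0.1 mg/ml BSA, 0.01% Tween-20.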

Sequence of Ubiquitin carboxyl-terminal hydrolase 1 (Homo sapiens) (O94782 whole entry, looked up): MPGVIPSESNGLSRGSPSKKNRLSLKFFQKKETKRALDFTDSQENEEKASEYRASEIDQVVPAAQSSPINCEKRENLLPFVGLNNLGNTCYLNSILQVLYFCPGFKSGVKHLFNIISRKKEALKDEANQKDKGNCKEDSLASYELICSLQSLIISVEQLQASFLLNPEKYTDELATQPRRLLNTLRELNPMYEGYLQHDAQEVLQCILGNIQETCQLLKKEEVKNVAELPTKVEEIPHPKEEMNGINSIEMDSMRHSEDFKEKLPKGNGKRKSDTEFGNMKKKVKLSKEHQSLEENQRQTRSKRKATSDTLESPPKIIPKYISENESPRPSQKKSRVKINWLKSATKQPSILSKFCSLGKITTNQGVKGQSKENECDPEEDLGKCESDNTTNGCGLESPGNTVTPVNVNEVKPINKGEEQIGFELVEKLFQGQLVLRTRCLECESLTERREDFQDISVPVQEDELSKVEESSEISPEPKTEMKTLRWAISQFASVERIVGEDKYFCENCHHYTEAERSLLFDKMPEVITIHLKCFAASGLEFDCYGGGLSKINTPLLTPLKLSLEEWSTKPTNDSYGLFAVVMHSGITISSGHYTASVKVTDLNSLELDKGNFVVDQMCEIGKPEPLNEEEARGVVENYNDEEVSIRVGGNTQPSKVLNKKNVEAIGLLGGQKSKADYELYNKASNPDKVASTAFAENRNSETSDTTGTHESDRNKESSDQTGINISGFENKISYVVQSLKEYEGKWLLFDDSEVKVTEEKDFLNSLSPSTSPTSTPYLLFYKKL
Sequence of ATP-dependent 6-phosphofructokinase (Trypanosoma brucei brucei) (O15648 whole entry, looked up): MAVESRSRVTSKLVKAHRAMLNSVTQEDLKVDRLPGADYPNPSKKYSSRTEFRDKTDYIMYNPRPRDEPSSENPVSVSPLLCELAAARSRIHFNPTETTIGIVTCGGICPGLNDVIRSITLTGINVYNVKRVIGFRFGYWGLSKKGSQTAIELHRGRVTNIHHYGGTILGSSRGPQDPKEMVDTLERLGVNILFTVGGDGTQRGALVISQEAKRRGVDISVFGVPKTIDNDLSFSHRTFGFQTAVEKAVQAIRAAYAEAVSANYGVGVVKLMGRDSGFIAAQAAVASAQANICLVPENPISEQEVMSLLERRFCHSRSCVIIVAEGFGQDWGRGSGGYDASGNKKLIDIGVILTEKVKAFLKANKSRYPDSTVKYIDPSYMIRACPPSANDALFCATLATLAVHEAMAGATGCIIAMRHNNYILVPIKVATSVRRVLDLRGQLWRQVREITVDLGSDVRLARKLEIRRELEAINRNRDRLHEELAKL

| SMILES | Potency [1] | Potency [2] |
| --- | --- | --- |
| Oc1cn2c(n1)Nc1ccc(Cl)c(Cl)c1C2 | inactive | inactive |
| CCOc1ccc2ccccc2c1C(=O)N[C@@H]1C(=O)N2[C@@H]1SC(C)(C)[C@@H]2C(=O)O | inactive | inactive |
| O=S(=O)(O)NC1CCCCC1 | inactive | inactive |
| Cc1c(O)cccc1C(=O)N[C@@H](CSc1ccccc1)[C@H](O)CN1C[C@H]2CCCC[C@H]2C[C@H]1C(=O)NC(C)(C)C | inactive | inactive |
| COc1ccc2[nH]c(S(=O)Cc3ncc(C)c(OC)c3C)nc2n1 (configuration not stated) | inactive | inactive |
| CCN(CC)CCSC(=O)C(c1ccccc1)c1ccccc1 | inactive | inactive |
| CCOC(CN1CCN(CC(C)C(=O)c2ccccc2)CC1)c1ccccc1 (configuration not stated) | inactive | inactive |
| CCCCCCCCCCCCCCCCCCOCC(O)CO (configuration not stated) | inactive | inactive |
| NC(=O)NNc1ccccc1 | inactive | inactive |
| COc1ccc2c(c1)C(=O)N(CCc1ccc(S(=O)(=O)NC(=O)NC3CCCCC3)cc1)C(=O)C2(C)C | inactive | inactive |
| CCCCOc1cc(C(=O)OCCN(CC)CC)ccc1N | inactive | inactive |
| N[C@@H](CSCCCO)C(=O)O | inactive | inactive |
| CCCCN(CCCC)CC(O)c1cc(Cl)cc2c1-c1ccc(Cl)cc1/C2=C/c1ccc(Cl)cc1 (configuration not stated) | inactive | inactive |
| COc1cc(C)c(Cc2cnc(N)nc2N)cc1OC | inactive | inactive |
| O=C(Oc1ccccc1C(=O)O)c1ccccc1O | inactive | inactive |
| [O-][n+]1cccc(CO)c1 | inactive | inactive |
| CCCCCCCCCCCCOS(=O)(=O)O | inactive | 79.4 µM (active) |
| NC(=O)NC(=O)Cc1ccccc1 | inactive | inactive |
| CC(=O)Oc1ccc(C2(c3ccc(OC(C)=O)cc3)C(=O)Nc3ccccc32)cc1 | inactive | inactive |
| COc1cc2[nH]c(=O)[nH]c(=O)c2cc1OC | inactive | inactive |
| NCC(=O)CCC(=O)O | inactive | inactive |

From PubChem BioAssay (NCATS)
